Laboratory results taken from PubChem BioAssay (NCATS).
Results filed as inconclusive are left out. The source made the active and inactive calls. Calls come from the whole dose curve; as a rule, active = well fitted inhibition curve with a large enough effect; inconclusive = small, poorly fitted or top-dose-only effect; inactive = no such curve, though single readings can be large or run the other way.

experiment: Counterscreen for APE1 Inhibitors: Fluorescent Dye Displacement Validation Assay (AID 1707); details: fluorescent dye displacement from DNA; series mostly up to 57.1 µM; activity change, negative = inhibition: at the top concentration
From the text: In order to distinguish true inhibitors of DNA-processing enzymes from promiscuous DNA-binding compounds among screening assay hits, we developed a homogeneous and miniaturized assay based on fluorescent dye displacement test as originally described by Tse and Boger (Accounts of Chemical Research (2004) 37: 61-69). The assay is based on the strong enhancement of fluorescence when Thiazole Orange (ThO) binds to double-stranded DNA: conversely, in the presence of a DNA-binding compound, Thiazole Orange is displaced from the DNA and its fluorescence is reduced.
Buffer. 50 mM Tris-HCl (pH7.5) containing 50mM NaCl, 2 mM MgCl2, and 0.01% Tween-20.
Buffer containing 250 nM ThO in columns 3 and 4 as negative control (no dsDNA).
Reaction mixture: 250 nM ThO and 50 nM dsDNA at final concentration dispensed throughout the plate: in columns 1, 2, 5-48. Column 1 is neutral (100% activity).
5''TAMRA- TC ACC FTC GTA CGA CTC
3'' AG TGG GAG CAT GCT GAG
where F denotes tetrahydrofuran.
Control: Pintool transfer of control compound WB64 (W4761, Sigma-Aldrich) to column 2 of all assay plates as a two-fold 16-point dilution in duplicate (concentration range 5.75 uM - 0.175 nM).
Four uL of reaction mixtures were dispensed to 1536-well Greiner black solid bottom plates. Compounds (23 nL) were transferred […] in order to measure the endpoint fluorescence using 480 nm excitation and 540 nm emission fluorescence protocol.
Potency is the fitted concentration of half-maximal effect.

Row | Structure (SMILES) | activity change, negative = inhibition | Potency
1 | Fc1ccc(C(OCCN2CCN(CCCc3ccccc3)CC2)c2ccc(F)cc2)cc1 | -0.794% (inactive) | 
2 | Cc1ccc(S(=O)(=O)N[C@@H](CCCCN)C(=O)CCl)cc1 | 5.9% (inactive) | 
3 | CCCC(C)(COC(N)=O)COC(=O)NC(C)C (stereo not given) | 0.188% (inactive) | 
4 | NN=C(N)N |  | inactive
5 | COC[C@H]1OC(=O)c2coc3c2[C@@]1(C)C1=C(C3=O)C2CCC(=O)[C@@]2(C)C[C@H]1OC(C)=O (stereo not given in full) | 12.6% (inactive) | 
6 | CC(CCc1ccccc1)NC(C)C(O)c1ccc(O)cc1 (stereo not given) | -4.84% (inactive) | 
7 | CNCC(O)c1ccc(O)cc1 (stereo not given) | 3.35% (inactive) | 
8 | COc1ccccc1N1CCNCC1 | -0.916% (inactive) | 
9 | CCCN1CCC[C@@H]2Cc3nc(N)ncc3C[C@H]21 | 1.31% (inactive) | 
10 | O=c1[nH]c2ccccc2n1CCCN1CCC(n2c(=O)[nH]c3cc(Cl)ccc32)CC1 | 1.77% (inactive) | 
11 | CCC1(C2=NCCN2)Cc2ccccc2O1 (stereo not given) | 2.48% (inactive) | 
12 | Cc1cccc(C)c1NC1=NCCCS1 | 5.14% (inactive) | 
13 | N#CC(C#N)=Cc1ccc(O)c(O)c1 | 3.64% (inactive) | 
14 | CN1C[C@H](CNC(=O)OCc2ccccc2)C[C@@H]2c3cccc4c3c(cn4C)C[C@H]21 | 6.52% (inactive) | 
15 | CCn1cc(C(=O)O)c(=O)c2ccc(C)nc21 | 3.13% (inactive) | 
16 | CC(=O)[C@H]1CC[C@H]2[C@@H]3CC[C@H]4C[C@H](O)CC[C@]4(C)[C@H]3C(=O)C[C@]12C | -0.933% (inactive) | 
17 | O=c1[nH]c2ccccc2n1C1CCN(CCCC(c2ccc(F)cc2)c2ccc(F)cc2)CC1 | -1.05% (inactive) | 
18 | O=c1c(O)c(-c2ccc(O)c(O)c2)oc2cc(O)cc(O)c12 |  | 2510 nM (active)
19 | C=C(C)[C@H]1Cc2c(ccc3c2O[C@@H]2COc4cc(OC)c(OC)cc4[C@@H]2C3=O)O1 | -1.79% (inactive) | 
20 | COc1ccc(Cc2nccc3cc(OC)c(OC)cc23)cc1OC | -4.15% (inactive) | 
21 | c1ccc2c(c1)OCC(C1=NCCN1)O2 (stereo not given) | -0.193% (inactive) | 
22 | Nc1ccncc1 | -2.71% (inactive) | 
23 | Clc1cccc(N2CCNCC2)c1 | 0.115% (inactive) | 
24 | NCC(O)c1ccc(O)cc1 (stereo not given) | 1.58% (inactive) | 
25 | NCC1(CC(=O)O)CCCCC1 | 0.0368% (inactive) | 
26 | O=C1NCN(c2ccccc2)C12CCN(CC1COc3ccccc3O1)CC2 (stereo not given) | -2.76% (inactive) | 
27 | CC[N+](CC)(CC)CC | 0.972% (inactive) | 
28 | c1ccc(C2CC2)c(OCC2=NCCN2)c1 | 0.234% (inactive) | 
29 | Cc1ncc(CNC(=O)N(CCCl)N=O)c(N)n1 | 1.01% (inactive) | 
30 | NCC(CC(=O)O)c1ccc(Cl)cc1 (stereo not given) | 3.03% (inactive) | 
